Results reported in PubChem BioAssay (EPA / NIEHS).
Active and inactive are the calls of the source. Rule for the calls: active = hit-call score of the fitted dose curve at least 0.9, where 1 is the maximum; inactive = score below 0.9.

Tests used:
[1] = APR_HepG2_CellLoss_72hr: Apredica 72-hour HepG2 Assay for Cell Loss (AID 2282915); settings: high-content imaging
Outline: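 Cell number comes from Hoechst 33342-labelled nuclei, imaged at 20x after 3.7% formaldehyde fixation. Dosing was 0.39–200 uM, ten concentrations in duplicate, 0.5% DMSO final, for 72 h. Bidirectional fit relative to DMSO baseline.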

[2] = APR_HepG2_P-H2AX_72hr: Apredica 72-hour HepG2 Assay for H2AX Phosphorylation (AID 2282916); settings: imaging, actives raise or lower the signal;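 note: phospho-histone H2A.x immunostain intensity per cell marking DNA damage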
Outline: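 Following 72 hr treatment with 0.39–200 uM compound, HepG2 cells were formaldehyde-fixed, permeabilized and stained for phospho-H2A.x; signal was measured by high-content imaging and fitted bidirectionally against DMSO controls.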

[3] = APR_HepG2_MitoMembPot_72hr: Apredica 72-hour HepG2 Assay for Mitochondrial Membrane Potential (AID 2282917); settings: imaging, actives raise or lower the signal
Outline: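 Membrane potential read by MitoTracker Red CMXRos (250 nM, 30 min, pre-fixation) fluorescence imaging of HepG2 after 72 hr exposure. Ten concentrations, 0.39–200 uM, duplicate wells, 0.5% DMSO; fitted in both directions against DMSO baseline.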

[4] = APR_HepG2_MicrotubuleCSK_72hr: Apredica 72-hour HepG2 Assay for Microtubule CSK Stabilty (AID 2282919); settings: HepG2 microtubule cytoskeleton, high-content imaging, actives raise or lower the signal
Outline: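 Read-out is tubulin fluorescence intensity from high-content imaging of HepG2 cells, with nuclei identified by Hoechst 33342. Treatment lasts 72 h at 0.39–200 uM, and curves are fitted bidirectionally against the DMSO negative control.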

[5] = APR_HepG2_P-H2AX_24hr: Apredica 24-hour HepG2 Assay for H2AX Phosphorylation (AID 2282920); settings: high-content imaging, actives raise or lower the signal
Outline: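 HepG2 cells dosed 24 h at 0.39–200 uM (10 points, duplicate, 0.5% DMSO final). Formaldehyde-fixed and permeabilized, then immunostained for phospho-H2A.x with Hoechst. Fluorescence quantified by high-content imaging, fitted bidirectionally versus DMSO.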

[6] = APR_HepG2_StressKinase_72hr: Apredica 72-hour HepG2 Assay for Stress Kinase (AID 2282921); settings: HepG2 stress kinase (phospho-c-Jun) imaging, actives raise or lower the signal
Outline: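 Fluorescence intensity of Cy3-tagged anti-phospho-c-Jun antibody, quantified per cell from Hoechst-defined nuclei across six images per well, served as the read-out following 72 h exposure (0.39–200 uM, 0.5% v/v DMSO).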

[7] = APR_HepG2_NuclearSize_72hr: Apredica 72-hour HepG2 Assay for Nuclear Size (AID 2282925); settings: high-content imaging, actives raise or lower the signal
Outline: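 HepG2; cpd 0.39–200 uM, 10 conc, duplicate; 72 h; DMSO 0.5% v/v; fix 3.7% formaldehyde 30 min RT; Triton permeabilization; Hoechst 2 ug/mL; HCS imaging 20x; nuclear diameter; gain/loss fit vs DMSO.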

[8] = ATG_CRE_CIS: Attagene CIS-FACTORIAL HepG2 Assay for human cAMP Responsive Element (CRE) binding protein 3 (AID 2282926); settings: HepG2 CRE cis-reporter, Attagene multiplexed mRNA; actives raise or lower the signal
Outline: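 HepG2 cells transiently transfected with cis-element-driven multiple reporter transcription units; CRE reporter mRNA measured 24 h after dosing by RT-PCR, 6-FAM labelling, HpaI digestion and capillary electrophoresis. Bidirectional fit versus DMSO baseline.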

[9] = target: CCAAT/enhancer-binding protein beta (Homo sapiens) (UniProt P17676); assay: ATG_C_EBP_CIS: Attagene CIS-FACTORIAL HepG2 Assay for human CCAAT/Enhancer Binding Protein (C/EBP) beta (AID 2282927); settings: HepG2 Attagene cis-factorial transcription factor reporter; actives raise or lower the signal
Outline: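 Endogenous C/EBPb-driven reporter transcripts measured in transfected human HepG2 cells at 24 h via RT-PCR and capillary electrophoresis of labelled fragments. Activity fitted in both directions relative to DMSO baseline.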

[10] = ATG_CMV_CIS: Attagene CIS-FACTORIAL HepG2 Assay for human CMV (Internal Marker) (AID 2282928); settings: HepG2 CMV promoter reporter, transcription factor profiling; actives raise or lower the signal;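 note: endpoint acts as a background internal control marker rather than a target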
Outline: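 Endogenous transcription factor activity read in HepG2 via transfected cis-promoter reporter units. After 24 h dosing, reporter mRNA measured by RT-PCR/capillary electrophoresis; gain or loss of signal fit relative to DMSO.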

[11] = ATG_DR4_LXR_CIS: Attagene CIS-FACTORIAL HepG2 Assay for human Liver X Receptor (LXR), DR4 submotif (AID 2282929); settings: HepG2 Attagene DR4 cis-reporter, mRNA transcription; actives raise or lower the signal
Outline: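 The endpoint is DR4-element-driven reporter transcripts after 24 h chemical exposure of transfected HepG2 cells. These were measured via RT-PCR and capillary electrophoresis, and gain or loss of signal was fitted relative to DMSO controls.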

[12] = target: Aryl hydrocarbon receptor (Homo sapiens) (UniProt P35869); assay: ATG_Ahr_CIS: Attagene CIS-FACTORIAL HepG2 Assay for human Aryl Hydrocarbon Receptor (Ahr) (AID 2282930); settings: HepG2 AhR cis-factorial reporter transcription; actives raise or lower the signal
Outline: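 Reporter mRNA levels, quantified by RT-PCR and fluorescent capillary electrophoresis, reflect endogenous AhR transcriptional activity in HepG2 cells carrying transfected cis-promoter reporter constructs. Readout at 24 h post-dose; gain or loss fitted against DMSO baseline.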

[13] = ATG_AP_1_CIS: Attagene CIS-FACTORIAL HepG2 Assay for human Activator Protein 1 (AP-1) (AID 2282931); settings: HepG2 Attagene cis-factorial AP-1 reporter mRNA; actives raise or lower the signal
Outline: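 Readout is reporter transcript level from endogenous transcription factor activity, quantified by RT-PCR with fluorescent primer extension and capillary electrophoresis. Transiently transfected HepG2 cells, 24 h exposure. Curves fitted both directions versus DMSO.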

[14] = ATG_AP_2_CIS: Attagene CIS-FACTORIAL HepG2 Assay for human Activator Protein 2 (AP-2) (AID 2282932); settings: HepG2 AP-2 cis-reporter, Attagene transcription factor profiling; actives raise or lower the signal
Outline: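 Step one: transient transfection of HepG2 with reporter transcription units. Step two: 24 h chemical exposure. Step three: RNA extraction, RT-PCR, labelled fragment analysis by capillary electrophoresis; DMSO serves as baseline.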

[15] = ATG_BRE_CIS: Attagene CIS-FACTORIAL HepG2 Assay for human Bone Morphogenetic Protein (BMP) Response Element (BRE) (AID 2282933); settings: HepG2 BMP response element reporter, Attagene transcription factor profiling; actives raise or lower the signal
Outline: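 HepG2 cells transiently transfected with CIS reporter units (endogenous TF activity, BMP response element), dosed 24 h. Reporter mRNA quantified by RT-PCR, fluorescent labelling and capillary electrophoresis; bidirectional fit vs DMSO baseline.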

[16] = APR_HepG2_p53Act_72hr: Apredica 72-hour HepG2 Assay for p53 Activation (AID 2282923); settings: high-content imaging, actives raise or lower the signal;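 note: average cellular p53 protein immunofluorescence intensity in HepG2 cells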
Outline: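 HepG2 monolayers receive test compounds in duplicate at ten concentrations (0.39 through 200 uM) for 72 hr. They are then formaldehyde-fixed, antibody-labelled for p53, Hoechst-stained and imaged, with activity fitted bidirectionally versus DMSO.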

[17] = target: Retinoic acid receptor alpha (Homo sapiens) (UniProt P10276); assay: ATG_DR5_RAR_CIS: Attagene CIS-FACTORIAL HepG2 Assay for human Retinoic Acid Receptor Alpha (RARE), DR5 submotif (AID 2282934); settings: HepG2 Attagene cis-factorial RARE DR5 reporter, mRNA; actives raise or lower the signal;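 for AC50: reporter responds to endogenous RAR alpha beta and gamma in HepG2 not RARA alone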
Outline: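 Reporter transcripts from a DR5-regulated unit, measured via RT-PCR plus capillary electrophoresis, reflect endogenous RAR activity in transiently transfected human HepG2 liver cells. Exposure lasted 24 h; gain or loss of signal scored against DMSO.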

[18] = APR_HepG2_StressKinase_24hr: Apredica 24-hour HepG2 Assay for Stress Kinase (AID 2282922); settings: HepG2 stress kinase (phospho-c-Jun) imaging, actives raise or lower the signal
Outline: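 HepG2, 24 hr dosing, 0.39–200 uM in duplicate, 0.5% DMSO; formaldehyde fix (3.7%), 0.5% Triton X-100; anti-phospho-c-Jun + Cy3 secondary, Hoechst counterstain; ArrayScan imaging; bidirectional curve fit vs DMSO baseline.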

Measured: AC50

Chain of CCAAT/enhancer-binding protein beta (Homo sapiens) (P17676 whole entry, looked up, the tested form may be a part): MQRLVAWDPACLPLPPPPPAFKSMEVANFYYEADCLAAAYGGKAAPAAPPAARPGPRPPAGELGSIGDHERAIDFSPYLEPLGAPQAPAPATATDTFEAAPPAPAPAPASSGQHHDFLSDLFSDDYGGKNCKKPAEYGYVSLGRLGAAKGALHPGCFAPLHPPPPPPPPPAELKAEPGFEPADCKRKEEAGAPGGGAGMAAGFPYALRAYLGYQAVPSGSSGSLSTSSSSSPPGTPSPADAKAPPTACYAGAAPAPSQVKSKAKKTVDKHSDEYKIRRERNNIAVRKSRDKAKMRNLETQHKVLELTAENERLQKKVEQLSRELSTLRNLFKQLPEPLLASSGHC
Chain of Retinoic acid receptor alpha (Homo sapiens) (P10276 whole entry, looked up): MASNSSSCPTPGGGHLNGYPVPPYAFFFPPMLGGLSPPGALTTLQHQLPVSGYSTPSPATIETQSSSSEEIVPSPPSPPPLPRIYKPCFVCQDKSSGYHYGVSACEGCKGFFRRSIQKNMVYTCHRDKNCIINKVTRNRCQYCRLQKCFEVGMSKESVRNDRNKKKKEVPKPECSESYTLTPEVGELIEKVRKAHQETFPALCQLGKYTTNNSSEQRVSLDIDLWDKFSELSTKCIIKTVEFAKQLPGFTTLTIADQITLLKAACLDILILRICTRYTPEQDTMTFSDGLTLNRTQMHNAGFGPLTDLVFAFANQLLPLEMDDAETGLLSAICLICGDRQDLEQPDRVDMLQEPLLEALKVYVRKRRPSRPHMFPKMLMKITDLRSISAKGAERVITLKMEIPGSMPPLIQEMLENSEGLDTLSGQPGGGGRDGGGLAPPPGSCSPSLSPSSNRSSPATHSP
Chain of Aryl hydrocarbon receptor (Homo sapiens) (P35869 whole entry, looked up): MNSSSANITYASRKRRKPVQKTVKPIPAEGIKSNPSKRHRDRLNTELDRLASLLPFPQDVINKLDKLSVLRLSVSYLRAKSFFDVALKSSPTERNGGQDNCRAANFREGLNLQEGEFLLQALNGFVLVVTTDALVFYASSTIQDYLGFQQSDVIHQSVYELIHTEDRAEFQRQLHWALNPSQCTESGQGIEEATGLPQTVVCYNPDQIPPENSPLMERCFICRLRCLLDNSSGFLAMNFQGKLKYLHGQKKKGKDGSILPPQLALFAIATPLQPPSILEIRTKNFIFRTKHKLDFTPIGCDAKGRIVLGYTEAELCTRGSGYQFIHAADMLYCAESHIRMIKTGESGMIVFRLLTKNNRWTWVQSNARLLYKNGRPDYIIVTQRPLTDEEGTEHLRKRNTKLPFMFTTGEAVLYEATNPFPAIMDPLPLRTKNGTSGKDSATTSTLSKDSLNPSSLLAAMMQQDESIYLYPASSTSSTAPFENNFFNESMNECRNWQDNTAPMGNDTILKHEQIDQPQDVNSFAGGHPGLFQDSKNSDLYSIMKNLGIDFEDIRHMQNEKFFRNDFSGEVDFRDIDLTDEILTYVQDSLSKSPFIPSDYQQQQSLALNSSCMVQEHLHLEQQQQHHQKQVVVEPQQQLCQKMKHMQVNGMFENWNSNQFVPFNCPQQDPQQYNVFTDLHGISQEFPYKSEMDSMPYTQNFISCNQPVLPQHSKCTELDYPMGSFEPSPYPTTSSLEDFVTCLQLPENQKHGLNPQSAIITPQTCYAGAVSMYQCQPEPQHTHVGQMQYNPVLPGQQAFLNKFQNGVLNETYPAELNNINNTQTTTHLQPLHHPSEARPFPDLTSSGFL

CCOP(=S)(OCC)SCSCC
active: [5] 107 µM
not listed: [16] | [17] | [18]
inactive: all other assays above

c1ccc2c(c1)Nc1ccccc1S2
active: [1] 47 µM | [3] 123 µM | [10] 21.3 µM | [15] 41.7 µM
not listed: [12] | [18]
inactive: all other assays above

CCC(C)(C)c1ccc(O)cc1
active: [1] 108 µM | [3] 56.4 µM | [16] 105 µM | [10] 49 µM | [13] 49.5 µM
not listed: [17] | [18]
inactive: all other assays above

CCOP(=S)(Oc1ccc([N+](=O)[O-])cc1)c1ccccc1 (configuration not stated)
active: [1] 27.7 µM | [11] 28.4 µM | [13] 22.1 µM | [15] 62.6 µM
not listed: [16] | [18]
inactive: all other assays above

c1nc[nH]n1
not listed: [12] | [17] | [18]
inactive: all other assays above

CCCCCCCc1ccc(O)cc1
not listed: [16]
inactive: all other assays above

Nc1ccc2ccccc2c1
active: [12] 7.38 µM
not listed: [18]
inactive: all other assays above

CCCN(CCC)c1c([N+](=O)[O-])cc(C(C)C)cc1[N+](=O)[O-]
active: [1] 43.1 µM | [2] 52.1 µM | [3] 46.9 µM | [4] 41.2 µM | [16] 44.1 µM | [10] 56.2 µM | [11] 5.57 µM | [13] 130 µM
not listed: [18]
inactive: all other assays above

ClC1=C(Cl)C2(Cl)C3C(Cl)C(Cl)CC3C1(Cl)C2(Cl)Cl (configuration not stated)
inactive: [7] | [8] | [9] | [14] | [15]
active: [1] 60.9 µM | [2] 108 µM | [3] 27.1 µM | [4] 98.6 µM | [5] 72.8 µM | [6] 109 µM | [16] 98.4 µM | [10] 48.8 µM | [11] 18.1 µM | [13] 48.1 µM | [17] 1.27 µM

CN(C)C(=O)Cl
not listed: [16] | [18]
inactive: all other assays above

CCN(CC)c1ccccc1
not listed: [12] | [17] | [18]
inactive: all other assays above

O=[N+]([O-])c1ccc(Cl)c(Cl)c1
not listed: [16] | [18]
inactive: all other assays above

O=C(O)C(Cl)Cl
not listed: [16] | [17] | [18]
inactive: all other assays above

CCCCc1ccccc1
not listed: [16] | [17] | [18]
inactive: all other assays above

CCC1(c2ccccc2)C(=O)N=C(O)NC1=O (configuration not stated)
not listed: [17] | [18]
inactive: all other assays above

Nc1cc2c3c(c1)C(c1ccccc1)=N[C@@H](NC(=O)c1cccnc1)C(=O)N3CC2
active: [9] 40.6 µM | [14] 145 µM
not listed: [12] | [16] | [17] | [18]
inactive: all other assays above
